Results reported in PubChem BioAssay.
Several values for one entry are separate records, joined by “and”; a condition that tells them apart may be missing. Identical values can stand only once. For some assays here: Measured potencies and affinities stand elsewhere. Activity calls are given as the source filed them. Rule as the data show it, unless noted: active = inhibition above about 80%; inactive = the rest.

Assays:
[1] = hESC survival regulators, cell-based (AID 493140; call rule not given here;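 also: cells exposed to compounds for four days before counting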); conditions: human embryonic stem cell survival screen; stronger effect = higher value
[2] = polyglutamine-triggered caspase-3 activation inhibitors, cell-based (AID 1583); conditions: polyglutamine-induced caspase-3 activation, cell assay; stronger effect = higher value;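 tested at 10 µM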
[3] = suppressors of polyQ aggregation in yeast, 75Q-TubU reporter (AID 1593); conditions: Yeast 75Q polyglutamine aggregation reporter
[4] = rescue of polyQ-huntingtin neuronal dysfunction in worms, whole organism, C. elegans mechanosensory neurons, N-terminal huntingtin (AID 1599); conditions: touch response, stronger effect = higher value
[5] = inhibitors of mitochondrial cytochrome c release, biochemical, purified mitochondria (AID 1603); conditions: stronger effect = lower value;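 also: mouse liver mitochondria challenged with calcium chloride; signal normalized to the plate average as 100%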
[6] = inhibitors of polyQ protein aggregation (AID 1604); conditions: polyglutamine-induced protein aggregation inhibition assay; stronger effect = higher value; tested at 2.5 µM
[7] = enhancers of glutamate uptake in motor neurons, MN-1 cell line (AID 1612); conditions: MN-1 motor neuron cells, stronger effect = higher value;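 also: tested at 1 µM final; 0% = mean of DMSO vehicle wells on each plate; positive means more glutamate uptake than control and negative means less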
[8] = reducers of polyQ inclusions in PC12 cells, cell-based, NGF-treated PC12, GFPQ80 (AID 1614); conditions: PC12 NGF-treated GFP-polyQ80 inclusion reduction;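 also: lower means fewer inclusions and 0 means no inclusions at all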
[9] = suppressors of polyglutamine aggregation in yeast, 75Q-TubH (AID 1616); conditions: S. cerevisiae 75Q-TubH polyglutamine aggregation suppression; stronger effect = higher value
[10] = inhibitors of Cryptococcus chitosan production, flow cytometry, Cibacron Brilliant Red staining (AID 1347148; call rule not given here;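 also: compound exposure lasted three days at 37 degrees C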); conditions: Cryptococcus neoformans chitosan, stronger effect = lower value; at 10 µM unless noted
[11] = LFS_MB_P medulloblastoma growth inhibition, cell-based, chromothripsis tumors, cisplatin or BGB combos (AID 1671449); conditions: LFS_MB_P medulloblastoma cells;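 also: cells exposed for 96 hours; 0% = vehicle DMSO and 100% = killing by high DMSO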
[12] = HDN33 neuroblastoma growth inhibition, cell-based, chromothripsis tumors, cisplatin or BGB combos (AID 1671450); conditions: HDN33 neuroblastoma cells, stronger effect = higher value;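 also: cells exposed to compound for four days; 0% = vehicle DMSO and 100% = cell killing by high DMSO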
[13] = LFS_MB_1R medulloblastoma cell growth inhibition, synergistic combos for chromothripsis tumors, cisplatin or BGB combos (AID 1671452); conditions: LFS_MB_1R medulloblastoma cells, stronger effect = higher value;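 also: cells exposed for 96 hours before readout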
[14] = HTB85 osteosarcoma cell growth inhibition, synergistic combos for chromothripsis tumors, BGB or cisplatin IC20 combos (AID 1671453); conditions: HTB85 osteosarcoma cells, drug combinations, stronger effect = higher value;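 also: cells exposed for 96 hours before readout; 0% = vehicle DMSO and 100% = high DMSO killing control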
[15] = CRL2098 osteosarcoma cell growth inhibition, synergistic combos for chromothripsis tumors, BGB or cisplatin IC20 combos (AID 1671454); conditions: CRL2098 osteosarcoma cells, drug combinations, stronger effect = higher value;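 also: cells exposed for 96 h before readout; 0% = vehicle DMSO and 100% = killing by high DMSO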
[16] = HD-MB03 medulloblastoma cell growth inhibition, synergistic combos for chromothripsis tumors, BGB or cisplatin IC20 combos (AID 1671455; in the data active = inhibition above about 83%;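 also: 0% = vehicle DMSO and 100% = high DMSO as cytotoxic control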); conditions: HD-MB03 medulloblastoma cells, stronger effect = higher value
[17] = MDA-MB-436 breast carcinoma cell growth inhibition, synergistic combos for chromothripsis tumors, BGB or cisplatin combos (AID 1671458; call rule not given here;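 also: cells exposed for 96 hours; 0% = vehicle DMSO and 100% = killing by high DMSO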); conditions: MDA-MB-436 breast carcinoma growth inhibition, drug combinations, stronger effect = higher value
[18] = growth inhibition of BT084 medulloblastoma cells, cell-based, ICGC_MB145, cisplatin and BGB IC40 combos (AID 1671461); conditions: drug combinations, stronger effect = higher value;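 also: cells exposed to drugs for 96 hours; 0% = vehicle DMSO and 100% = high DMSO full killing control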
[19] = growth inhibition of RCMB18 medulloblastoma cells, cell-based, cisplatin and BGB IC40 combos (AID 1671462); conditions: stronger effect = higher value;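 also: cells exposed to compound for four days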
[20] = growth inhibition of CRL1545 osteosarcoma cells, cell-based, cisplatin and BGB IC20 combos (AID 1671464); conditions: stronger effect = higher value;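 also: cells exposed to compound for 96 hours before readout; 0% = vehicle DMSO and 100% = high DMSO killing control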
[21] = measured here: combination with BGB IC40, at 0.05 µM
[22] = measured here: with BGB IC20 combination, at 0.5 µM
[23] = measured here: with cisplatin IC20 combination, at 0.5 µM
[24] = measured here: combination with cisplatin, at 0.5 µM

## Cc1cnc(C(=O)NCCc2ccc(S(=O)(=O)NC(=O)NC3CCCCC3)cc2)cn1
[1]
  survival: 31.5 (inactive)

## CC[C@H]1OC(=O)[C@H](C)[C@@H](O[C@H]2C[C@@](C)(OC)[C@@H](O)[C@H](C)O2)[C@H](C)[C@@H](O[C@@H]2O[C@H](C)C[C@H](N(C)C)[C@H]2O)[C@](C)(O)C[C@@H](C)CN(C)[C@H](C)[C@@H](O)[C@]1(C)O
[2]
  inhibition: 6.36%
[3]
  score: 1.1
[4]
  rescue above control: 0.7
[5]
  cytochrome c release ratio: 1.04
[6]
  inhibition of aggregation: 65.2%
[7]
  glutamate uptake change: 5.3%
[8]
  inclusion score: 3
[9]
  aggregation suppression score: 0.581

## Cc1c(C(=O)NN2CCCCC2)nn(-c2ccc(Cl)cc2Cl)c1-c1ccc(I)cc1
[1]
  survival: 93 (inactive)
[10]
  fold fluorescence: 6.03 (inactive)

## O=C(c1ccc(OCCN2CCCCC2)cc1)c1c(-c2ccc(O)cc2)sc2cc(O)ccc12
[1]
  survival: 4.58 (inactive)

## CC(Cc1ccc(O)c(O)c1)(NN)C(=O)O (centres undefined)
[2]
  inhibition: 4.01%
[3]
  score: 1.18
[4]
  rescue above control: -6.05
[5]
  cytochrome c release ratio: 0.84
[6]
  inhibition of aggregation: 15.6%
[7]
  glutamate uptake change: 6.68%
[8]
  inclusion score: 2
[9]
  aggregation suppression score: 1.15

## COc1nc(C)nc(Cl)c1NC1=NCCN1
[1]
  survival: 21 (inactive)

## CC(C)NCC(O)c1ccc(NS(C)(=O)=O)cc1 (centres undefined)
[1]
  survival: 2.17 (inactive)

## CCOC(=O)c1ccc(OC(=O)CCCCCN=C(N)N)cc1
[1]
  survival: 18.2 (inactive)

## CC(C)C[C@H](NC(=O)[C@@H](O)[C@H](N)Cc1ccccc1)C(=O)O
[10]
  fold fluorescence: 3.88 [at 162.1 µM] (inactive)

## Cc1cccc(CCN2CCC(C(=O)c3ccc(NS(C)(=O)=O)cc3)CC2)n1
[10]
  fold fluorescence: 4.01 [at 124.5 µM] (inactive)

## CC(C)(S)C(N)C(=O)O (centres undefined)
[2]
  inhibition: 22.3%
[3]
  score: 1.79
[4]
  rescue above control: -1.67
[5]
  cytochrome c release ratio: 0.98
[6]
  inhibition of aggregation: 94.4%
[7]
  glutamate uptake change: -17.3%
[8]
  inclusion score: 2
[9]
  aggregation suppression score: 1.65

## CCN(CC)CC#CCOC(=O)C(O)(c1ccccc1)C1CCCCC1 (centres undefined)
[1]
  survival: 12.5 (inactive)

## O=c1[nH]c(=O)n(C2CCCO2)cc1F (centres undefined)
[11]; at 0.5 µM, stronger effect = higher value
  inhibition: -23.3% (inactive) and -7.12% (inactive)
[11]; measured here: combination with BGB IC20, at 0.005 µM
  inhibition: 1.7% and -19.8%
[11]; measured here: combination with BGB IC40, at 0.005 µM
  inhibition: 22.1% and -46.3%
[11]; [21]
  inhibition: 39.2% and -46.2%
[11]; measured here: combination with cisplatin, at 0.5 µM, stronger effect = higher value
  inhibition: -44.2% and 1.28%
[11]; measured here: combination with cisplatin, at 5 µM, stronger effect = higher value
  inhibition: -1.4% and -18.1%
[12]; BGB combo, at 5 µM
  inhibition: 12.1% and -46.5%
[12]; at 0.5 µM
  inhibition: 9.66% (inactive) and -23% (inactive)
[12]; cisplatin combo, at 5 µM
  inhibition: 10.3% and -19.4%
[12]; [22]
  inhibition: 23.6% and -35.7%
[12]; [23]
  inhibition: 2.46% and -11.5%
[12]; single agent, at 5 µM
  inhibition: -7.16% and -34.9%
[13]; at 0.5 µM
  inhibition: -5.43% (inactive) and -39.4% (inactive)
[13]; [21]
  inhibition: 2.48% and -16.7%
[13]; [24]
  inhibition: -8.32% and -55.8%
[13]; measured here: combination with cisplatin, at 5 µM
  inhibition: -0.329% and -28.6%
[14]; at 0.5 µM
  inhibition: 2.38% (inactive) and -13.2% (inactive)
[14]; measured here: with BGB IC20, at 0.5 µM
  inhibition: -7.69% and 6.31%
[14]; measured here: with BGB IC20, at 5 µM
  inhibition: -1.29% and -14.6%
[14]; measured here: with cisplatin IC20, at 0.5 µM
  inhibition: -5.89% and -34.8%
[14]; measured here: with cisplatin IC20, at 5 µM
  inhibition: 2.69% and -26.3%
[14]; single agent, at 5 µM
  inhibition: 15.1% and -15%
[15]; at 0.5 µM
  inhibition: 3.75% (inactive) and -63.9% (inactive)
[15]; measured here: combination with BGB at IC20, at 0.5 µM
  inhibition: 7.31% and -58.1%
[15]; measured here: combination with cisplatin at IC20, at 0.5 µM
  inhibition: 18.7% and -78.1%
[16]; at 0.5 µM
  inhibition: 1.31% (inactive) and -8.99% (inactive)
[16]; measured here: combo with BGB at IC20, at 0.5 µM
  inhibition: -4.63% and -10.8%
[16]; measured here: combo with cisplatin at IC20, at 0.5 µM
  inhibition: 6.01% and -7.71%
[17]; at 0.5 µM
  inhibition: -0.47% (inactive) and -23.2% (inactive)
[17]; measured here: BGB combination, at 0.5 µM
  inhibition: -3.41% and -22.4%
[17]; measured here: BGB combination, at 5 µM
  inhibition: -17.4% and -31.2%
[17]; measured here: cisplatin combination, at 0.5 µM
  inhibition: 0.87% and -34.6%
[17]; measured here: cisplatin combination, at 5 µM
  inhibition: -5.11% and -24.1%
[18]; at 0.5 µM
  inhibition: 11.3% (inactive) and -10.3% (inactive)
[18]; cisplatin combination, at 0.5 µM
  inhibition: -7.35% and -15%
[18]; cisplatin combination, at 5 µM
  inhibition: -13.3% and -155%
[18]; measured here: BGB IC40 combination 0.05 uM, at 0.05 µM
  inhibition: 5.6% and -35.5%
[18]; single agent, at 5 µM
  inhibition: 10.4% and -13.1%
[19]; at 0.5 µM
  inhibition: 1.7% (inactive) and -8.58% (inactive)
[19]; cisplatin combo, at 5 µM
  inhibition: 12.7% and -18.4%
[19]; measured here: BGB IC40 combination, at 0.05 µM
  inhibition: -6.79% and -15.3%
[19]; [24]
  inhibition: 2.62% and -23%
[19]; single agent, at 5 µM
  inhibition: -0.936% and -12.4%
[20]; at 0.5 µM
  inhibition: -31.3% (inactive) and -16.2% (inactive)
[20]; [22]
  inhibition: -54.2% and -32.2%
[20]; [23]
  inhibition: -19.9% and -9.92%
[20]; single agent, at 0.05 µM
  inhibition: 6.98% and -30.8%
[20]; single agent, at 5 µM
  inhibition: -17.9% and -2.7%

## NC(Cc1cc(I)c(Oc2ccc(O)c(I)c2)c(I)c1)C(=O)O (centres undefined)
[2]
  inhibition: 2%
[3]
  score: 1.27
[4]
  rescue above control: -0.14
[5]
  cytochrome c release ratio: 4.78
[6]
  inhibition of aggregation: 79.3%
[7]
  glutamate uptake change: -8.22%
[9]
  aggregation suppression score: 0.825
